CYP2C9 activ – increases human cytochrome P450 2C9 activity; P11712; recombinant CYP2C9, luciferin-H conversion, luminescence; stronger effect = higher value; factor 1 = untreated enzyme, 0 = blocked; activation factor at 5 µM; 96,000 tested, 1.4% active; AID 1024;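 active = activation factor of 2 or more for CYP2C9 at a 5 µM dose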;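 note: 0 = sulfaphenazole-blocked wells and 1 = vehicle-only wells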
PTK2B oligo ant – Pyk2 (human) oligomerization antagonism; Q14289; Q293 cells, Pyk2 FERM NanoBiT luminescence; stronger effect = lower value; z-score (the deposit names both 25 µM and 10 µM); 99,000 tested, 0.83% active; AID 1347419;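 active = Z-score of -3 or lower, scaled per plate to the spread of control and sample wells; inactive = z-score above -3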;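 note: negative z-score means lost luminescence so less FERM oligomerization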
CYP2C19 inhib – inhibitors of human CYP2C19; P33261; CYP2C19 Supersomes, luciferin-H EGE luminescence, 30 min; inhibition, % at 5 µM; 96,000 tested, 21% active; AID 778;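 active = CYP2C19 inhibition above a set limit at 5 µM in the primary screen, cut at about 50% in these data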;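 note: plate controls were negative control wells for no effect and 2.5 mM tranylcypromine positive control for full effect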
CYP2C19 activ – cytochrome P450 2C19 (human) activation. recombinant CYP2C19, luciferin-H EGE luminescence; stronger effect = higher value; 0 = fully inhibited enzyme, 1 = untreated enzyme. activation factor at 5 µM. 96,000 tested, under 10 active. AID 1025;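 active = activation factor of at least 2 at 5 µM in the primary screen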;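 note: 0 = wells with 2.5 mM tranylcypromine and 1 = vehicle-only wells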
CYP2C9 inh – human CYP2C9 inhibition | P11712 | CYP2C9 Supersomes, luciferin-H conversion, luminescence | inhibition, % at 5 µM | 96,000 tested, 20% active | AID 777;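 active = blocking of liver enzyme CYP2C9 beyond about 50% at 5 µM, limit read from the data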
* marks the source's active call; other numbers are inactive results. Sampled rows, rich in hits. Any-hit rate of the full collection: about 28%.

N#CC1=C(SCc2ccccc2)NC(=O)CC1c1ccccc1 (stereo not drawn) was read as PTK2B oligo ant -1.6.
`COc1ccc(-c2nnc(SCC(=O)NCc3ccco3)o2)cc1` gave CYP2C9 activ 1.3, PTK2B oligo ant 0.76, CYP2C19 inhib 65*, CYP2C19 activ 0.3 and CYP2C9 inh -30.
Cc1ccc(-c2csc3ncnc(SCC(=O)NCc4ccc5c(c4)OCO5)c23)cc1 was read as CYP2C9 activ 0.4, PTK2B oligo ant -1.5, CYP2C19 inhib 22, CYP2C19 activ 0.8 and CYP2C9 inh 57*.
Screening COc1cccc(C2CC(=O)NC(SC)=C2C#N)c1 (stereo not drawn) returned CYP2C9 activ 0.4, CYP2C19 inhib 64*, CYP2C19 activ 0.4 and CYP2C9 inh 62*.
O=S(=O)(c1ccc2c(c1)OCCO2)N1CCC(O)(c2ccc(Cl)cc2)CC1 was read as CYP2C9 activ 0.9, PTK2B oligo ant -3.2*, CYP2C19 inhib 98*, CYP2C19 activ 0 and CYP2C9 inh 12.
`CCCCNC(=O)Cn1c2c(c(-c3ccccc3Cl)cc1=O)CCC2` gave CYP2C9 activ 0.2, CYP2C19 inhib 61*, CYP2C19 activ 0.4 and CYP2C9 inh 78*.
CC(=O)Nc1ccc(S(=O)(=O)NC2(C(F)(F)F)N=C(c3ccccc3)NC2=O)cc1 (stereo not drawn) was read as CYP2C9 activ 1, PTK2B oligo ant 1.6, CYP2C19 inhib -9, CYP2C19 activ 1.1 and CYP2C9 inh 3.
O=C1c2cccnc2C(O)N1C1CCCCC1 (stereo not drawn) was read as CYP2C9 activ 0.9, PTK2B oligo ant 0.54, CYP2C19 inhib 3, CYP2C19 activ 1 and CYP2C9 inh 7.
CCOC(=O)N1CCC(Nc2nc3ccccc3nc2NS(=O)(=O)c2ccc(Cl)cc2)CC1 was read as CYP2C9 activ 0.1, PTK2B oligo ant -1.9, CYP2C19 inhib 19, CYP2C19 activ 0.8 and CYP2C9 inh 95*.
C=CCNCC#CCOc1ccc(OC)cc1 was read as CYP2C9 activ 0.9, PTK2B oligo ant 1.4, CYP2C19 inhib 76*, CYP2C19 activ 0.2 and CYP2C9 inh 13.
`CCOC(=O)C1CCN(C(=O)CSc2nnc(-c3ccco3)n2-c2ccccc2)CC1` gave CYP2C9 activ 0.5, PTK2B oligo ant -0.09, CYP2C19 inhib 53*, CYP2C19 activ 0.5 and CYP2C9 inh 54*.
COc1ccc(NC(=O)CSc2nncn2C)c([N+](=O)[O-])c1 was read as CYP2C9 activ 0.9, PTK2B oligo ant -0.15, CYP2C19 inhib 1, CYP2C19 activ 1 and CYP2C9 inh 7.
Screening Cc1cc(C(F)F)n2ncc(C(=O)O)c2n1 returned PTK2B oligo ant 1.1.
`Cc1ccc2nsnc2c1S(=O)(=O)NCCc1c(C)[nH]c2ccc(F)cc12` gave CYP2C9 activ 0.7, PTK2B oligo ant -0.2, CYP2C19 inhib 78*, CYP2C19 activ 0.2 and CYP2C9 inh 33.
For Cc1cc(C(=O)N2CCN(C(=O)C3CCCO3)CC2)no1 (stereo not drawn) the results were CYP2C9 activ 1, PTK2B oligo ant -0.45, CYP2C19 inhib 2, CYP2C19 activ 1 and CYP2C9 inh -1.
`COc1cc(OC)cc(C(=O)Nc2ccccc2N2CCOCC2)c1` gave CYP2C9 activ 0.6, PTK2B oligo ant -0.16, CYP2C19 inhib 40, CYP2C19 activ 0.6 and CYP2C9 inh 41.
For O=C(c1cc2ccccc2oc1=O)N(Cc1ccccc1)CC1CCCO1 (stereo not drawn) the results were PTK2B oligo ant 0.21.
Nc1cccc(-n2nncc2-c2ccccc2)c1 was read as CYP2C9 activ 1, PTK2B oligo ant -0.17, CYP2C19 inhib 31, CYP2C19 activ 0.7 and CYP2C9 inh 0.
`COc1ccc(-c2c(C)n([O-])c(C)c(C)[n+]2=O)cc1` gave CYP2C9 activ 1, PTK2B oligo ant 0.42, CYP2C19 inhib -4, CYP2C19 activ 1 and CYP2C9 inh -4.
For Cc1ccc(-c2csc3nc(C)n(-n4c(C)ccc4C)c(=O)c23)o1 the results were CYP2C9 activ 0.8, PTK2B oligo ant 0.27, CYP2C19 inhib 79*, CYP2C19 activ 0.2 and CYP2C9 inh 22.
CC(C)n1c(N2CCN(C(=O)c3cccs3)CC2)nc2ccccc21 was read as CYP2C9 activ 0.4, PTK2B oligo ant 0.45, CYP2C19 inhib 51*, CYP2C19 activ 0.5 and CYP2C9 inh 58*.
Cc1c(C(=O)NCCc2ccc3c(c2)OCCO3)oc2ccccc12 was read as CYP2C9 activ 0.2, PTK2B oligo ant -0.04, CYP2C19 inhib 86*, CYP2C19 activ 0.1 and CYP2C9 inh 82*.
CCOCc1nc(C)c(Cl)c(NS(=O)(=O)c2ccc(N)cc2)n1 was read as CYP2C9 activ 0.8, PTK2B oligo ant -0.78, CYP2C19 inhib -4, CYP2C19 activ 1 and CYP2C9 inh 24.
For Clc1ccccc1-c1nn2c(Cn3cnc4ccccc43)nnc2s1 the results were CYP2C9 activ 0.7, PTK2B oligo ant 0.33, CYP2C19 inhib 58*, CYP2C19 activ 0.4 and CYP2C9 inh 25.
Screening CCn1c(=O)cc(OCC(=O)NCc2cccnc2)c2ccccc21 returned CYP2C9 activ 1, PTK2B oligo ant 1.3, CYP2C19 inhib -10, CYP2C19 activ 1.1 and CYP2C9 inh -5.
CCOC(=O)c1ccc(NC(=O)Cn2nnc(-c3ccccc3)n2)cc1 was read as CYP2C9 activ 0.7, PTK2B oligo ant 0.85, CYP2C19 inhib -3, CYP2C19 activ 1 and CYP2C9 inh 31.
CCCOc1ccc(C2C(=O)N(C3CCCCC3)CC(=O)N2C2CC2)cc1OC (stereo not drawn) was read as CYP2C9 activ 0.7, PTK2B oligo ant -0.12, CYP2C19 inhib 0, CYP2C19 activ 1 and CYP2C9 inh 35.
For COc1ccc(CNS(=O)(=O)c2ccc(S(=O)(=O)N3CCCCC3)cc2)cc1 the results were CYP2C9 activ 0.7, PTK2B oligo ant -0.12, CYP2C19 inhib 22, CYP2C19 activ 0.8 and CYP2C9 inh 33.
`O=C(O)C1CC=CCC1C(=O)Nc1ccc(S(=O)(=O)N2CCCc3ccccc32)cc1` (stereo not drawn) gave CYP2C9 activ 0.4, PTK2B oligo ant -1.4, CYP2C19 inhib -8, CYP2C19 activ 1.1 and CYP2C9 inh 63*.
For CC(C)c1nc(N2CCN(C(=O)c3ccco3)CC2)c2c3c(sc2n1)CCCC3 the results were CYP2C9 activ 0.4, PTK2B oligo ant -0.78, CYP2C19 inhib 38, CYP2C19 activ 0.6 and CYP2C9 inh 58*.
Screening CC(C)Cn1c(Cc2ccccc2)n[nH]c1=S returned CYP2C9 activ 1.2, PTK2B oligo ant -0.63, CYP2C19 inhib 40, CYP2C19 activ 0.6 and CYP2C9 inh -23.
`Cc1oc2c(c1C(=O)Nc1ccc(C(=O)O)cc1)CCCC2` gave CYP2C9 activ 0.7, PTK2B oligo ant 0.04, CYP2C19 inhib -8, CYP2C19 activ 1.1 and CYP2C9 inh 33.
Screening COc1ccc2cc(CCNC(=O)c3ccc(Br)o3)c(=O)[nH]c2c1 returned CYP2C9 activ 0.8, CYP2C19 inhib 51*, CYP2C19 activ 0.5 and CYP2C9 inh 25.
